The list is not random: actives were taken first. Their share in the collection is about 4.5%.
Gli-Sufu antag: blocks Gli-Sufu signaling in a luciferase reporter | Sufu-KO-LIGHT fibroblasts, Gli luciferase reporter luminescence | inhibition, % at 5 µM | AID 588413 | actives 0.74% (n = 340,000);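 active = inhibition above about 55%, limit read from the data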;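 note: 0% = DMSO-treated cells and 100% = wells with medium but no cells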
Jurkat NFkB inh: lowers PMA/ionomycin-induced NF-kB signal in Jurkat cells; PMA/ionomycin-induced NF-kB luciferase reporter, luminescence; actives 0.53% (n = 330,000); inhibition, % at 4 µM; in the data active = inhibition above about 50%
CSC inhib: blocks cancer stem cells. cancer stem cell-like cells viability, luminescence. inhibition, % at 7.5 µM. actives 1.1% (n = 300,000). AID 2717; in the data active = inhibition above about 75%; inconclusive = no clear call, values can overlap the other calls; tested in HMLE shEcad cells
Mdm2-MdmX inh: inhibitors of human Mdm2/MdmX interaction. O15151+Q00987. SaOS-2 split-luciferase Mdm2/MdmX complementation, luminescence. inhibition, % at 8 µM. actives 3% (n = 330,000);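 active = inhibition of at least 50% at 8 µM in the primary screen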
Target sequence (O15151 whole entry, looked up): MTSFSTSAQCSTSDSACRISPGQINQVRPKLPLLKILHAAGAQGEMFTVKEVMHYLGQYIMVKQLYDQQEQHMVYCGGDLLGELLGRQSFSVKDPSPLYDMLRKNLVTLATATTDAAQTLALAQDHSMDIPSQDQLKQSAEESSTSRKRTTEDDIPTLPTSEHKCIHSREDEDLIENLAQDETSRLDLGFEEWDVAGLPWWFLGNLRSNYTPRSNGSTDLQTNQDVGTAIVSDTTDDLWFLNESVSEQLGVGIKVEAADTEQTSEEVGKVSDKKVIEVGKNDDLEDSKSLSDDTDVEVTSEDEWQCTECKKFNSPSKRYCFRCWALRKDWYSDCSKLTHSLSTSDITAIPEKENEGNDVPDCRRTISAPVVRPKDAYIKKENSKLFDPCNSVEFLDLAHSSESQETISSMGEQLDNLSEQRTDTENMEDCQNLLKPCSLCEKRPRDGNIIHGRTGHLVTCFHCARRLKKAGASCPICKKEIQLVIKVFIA
Target sequence (Q00987 whole entry, looked up): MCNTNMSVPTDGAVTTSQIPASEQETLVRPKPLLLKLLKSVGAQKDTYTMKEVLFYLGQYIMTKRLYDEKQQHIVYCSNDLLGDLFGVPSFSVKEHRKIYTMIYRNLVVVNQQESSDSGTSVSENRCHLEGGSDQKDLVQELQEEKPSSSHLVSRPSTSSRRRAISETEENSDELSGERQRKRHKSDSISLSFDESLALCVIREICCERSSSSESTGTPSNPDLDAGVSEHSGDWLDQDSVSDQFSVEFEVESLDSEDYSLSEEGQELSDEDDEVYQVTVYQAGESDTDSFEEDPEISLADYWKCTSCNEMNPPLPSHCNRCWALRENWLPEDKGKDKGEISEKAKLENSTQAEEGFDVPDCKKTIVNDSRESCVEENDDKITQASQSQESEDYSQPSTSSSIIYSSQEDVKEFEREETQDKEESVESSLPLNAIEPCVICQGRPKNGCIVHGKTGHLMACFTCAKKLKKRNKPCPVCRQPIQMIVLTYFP
aSyn 5UTR inh: MLPCN primary screen, SNCA 5' untranslated region; alpha-synuclein 5'UTR reporter, inhibitor activity; inhibition, % (tested at 7.5 µM); actives 0.82% (n = 300,000); AID 1813; in the data active = inhibition above about 60%; inconclusive = no clear call, values can overlap the other calls;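 note: H4 neuroglioblastoma cells stably carrying SNCA 5'UTR luciferase fusion; 0% = DMSO wells and 100% = positive control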
697 NFkB inh: inhibitors of the PMA/ionomycin-induced NF-kB reporter in 697 B cells; 697 B-cell NF-kB luciferase reporter, 16 h; inhibition, % at 4 µM; actives 0.33% (n = 330,000); AID 435022; in the data active = inhibition above about 35%
Mdm2 MdmX conf: human Mdm2/MdmX binding inhibition, confirmed; shares compounds with Mdm2-MdmX inh; luminescent assay; inhibition, % at 8 µM; actives 55% (n = 10,000); in the data active = inhibition above about 40%
FLuc counter: full-length luciferase inhibition in Mdm2/MdmX counter-screen; shares compounds with Mdm2-MdmX inh; SaOS-2 full-length luciferase counterscreen, luminescence; inhibition, % at 8 µM; actives 77% (n = 6,200); AID 504607;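 active = mean inhibition at 8 µM reaching about 37%, which flags the compound as non-specific, limit read from the data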;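 note: p53-null SaOS-2 cells with luciferase driven by a doxycycline-inducible promoter; compound on cells about two nights before reading with doxycycline added after day one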
* hit, by the source's call; u = inconclusive; x = no result shown.

SMILES | Gli-Sufu antag | Jurkat NFkB inh | CSC inhib | Mdm2-MdmX inh | aSyn 5UTR inh | 697 NFkB inh | Mdm2 MdmX conf | FLuc counter
O=C(/C=C/c1ccccc1)NC(NC(=S)Nc1ccc(Cl)cc1)C(Cl)(Cl)Cl (centres undefined) | 29 | 13 | 35 | 60* | -18 | 3 | 62* | 24
CCCCN(C(=O)c1ccc(N2C(=O)c3ccccc3C2=O)cc1)c1c(N)n(CC(C)C)c(=O)[nH]c1=O | -8 | -1 | x | 6 | x | 6 | x | x
CC(=O)Nc1ccc(NC2=C(Cl)C(=O)c3ccccc3C2=O)cc1 | -8 | -18 | x | 100* | -40 | -18 | 100* | 52*
CN(C)S(=O)(=O)Oc1ccsc1C(=O)Nc1ccc(Cl)c(Cl)c1 | -12 | -8 | 24 | 21 | -26 | 6 | x | x
O=C(Nc1ccc(S(=O)(=O)N2CCCC2)cc1)c1ccc([N+](=O)[O-])o1 | -2 | -2 | 29 | 67* | x | 4 | 31 | x
COC(CN(C(=O)CCl)C(C(=O)NC1CCCCC1)c1ccccc1C)OC (centres undefined) | 14 | 12 | -17 | 83* | -71 | 0 | 62* | 44*
CCOC(=O)c1c(CN2CCN(C)CC2)n(-c2ccccc2)c2cc(Br)c(O)cc12 | 13 | 0 | 22 | 61* | -18 | 3 | 46* | 39*
CC(C)OC(=O)C1OC1(C)c1ccccc1 (centres undefined) | 7 | x | x | x | x | x | x | x
N/C(COc1cccc(C(F)(F)F)c1)=N\NC(=O)c1cccnc1Oc1ccccc1 | -5 | -4 | 0 | 39 | 15 | 0 | x | x
CCN1C(=NCc2ccc(OC)cc2)N[C@@H](c2ccccc2)C(C(=O)OC)=C1C | 2 | 10 | -2 | 16 | 13 | 10 | x | x
Cc1cc(-c2nc(C)c(-c3nnc(SCC(=O)Nc4cc(Cl)cc(Cl)c4)n3C)s2)no1 | 0 | 1 | 4 | 24 | 28 | 9 | x | x
Oc1c(C(c2cccs2)N2CCN(c3ccccc3)CC2)ccc2cccnc12 (centres undefined) | x | -10 | 88* | 51* | x | -38 | 82* | 23
Cc1ccc(SC(c2ccccc2)C(Cn2cncn2)C(=O)c2ccccc2)cc1 (centres undefined) | -2 | 0 | -9 | 60* | -20 | -16 | 23 | x
CCOc1ccccc1N1CCN(C(=O)CCNS(=O)(=O)c2ccccc2F)CC1 | 3 | 4 | -15 | 25 | 6 | -16 | x | x
O=C(COC(=O)CCCSc1nc2ccccc2[nH]1)Nc1ccc(Cl)cc1 | -1 | 0 | 4 | -7 | 8 | 16 | x | x
O=C(NC(=S)Nc1nc(-c2ccc(Cl)cc2)cs1)c1cccs1 | -1 | -10 | 14 | 32 | -31 | -7 | x | x
Cc1oc(-c2ccc(Cl)cc2)cc1C(=O)NC1CCN(Cc2ccccc2)CC1 | 9 | -12 | 14 | 60* | 21 | 4 | 28 | x
CCN(C(=O)C(C)N1C(=O)/C(=C/c2ccco2)SC1=S)C1CCS(=O)(=O)C1 (centres undefined) | -6 | 1 | 28 | 55* | -23 | -31 | 2 | x
CCOc1ccc2c(C)nc(NC3=NC(C)(C)C=C(C)N3)nc2c1 | -14 | -4 | 25 | 50* | 4 | 8 | 34 | x
Cc1ccc(CNC(=O)Cc2csc(Nc3nc(=S)[nH]c4ccccc34)n2)cc1 | x | 4 | -8 | 57* | -6 | 21 | 42* | 102*
CCOC(=O)c1c(-c2ccccc2)oc2cc(CN(C)C)c(O)c(CN(C)C)c12 | -12 | 16 | 94* | 54* | 56 | -55 | 62* | 48*
O=C(NNC(=O)c1cc(Br)ccc1O)c1csc(N2CCOCC2)n1 | 13 | 0 | x | 64* | x | 21 | 44* | 59*
CCc1nc2oc3ccc(C)cc3c(=O)c2cc1C(=O)OC | -58 | x | -5 | x | -201 | x | x | x
O=C(CSc1nnc(-c2ccc(S(=O)(=O)N3CCCC3)cc2)o1)NCc1ccco1 | 0 | -4 | x | 7 | -12 | -12 | x | x
Cc1ccc(-c2ccc(/C=N\NC(=O)c3cc4c(ccc5ccccc54)o3)o2)cc1[N+](=O)[O-] | 3 | 19 | -3 | 94* | -50 | 10 | 34 | x
SMILES | Gli-Sufu antag | Jurkat NFkB inh | CSC inhib | Mdm2-MdmX inh | aSyn 5UTR inh | 697 NFkB inh | Mdm2 MdmX conf | FLuc counter
CN(C)N1C(N)=C(C#N)C(c2ccc3c(c2)OCO3)C2=C1CC(C)(C)CC2=O (centres undefined) | -5 | -5 | -11 | -6 | -1 | 4 | x | x
CN1CCN(C2=Cc3ccc(Cl)cc3Sc3ccc(F)cc32)CC1 | -5 | 7 | 121* | 60* | -23 | 28 | 29 | x
CSc1ccc2c(c1)C(N1CCN(C)CC1)Cc1ccccc1S2 (centres undefined) | 9 | -4 | u | 69* | -26 | 15 | 29 | x
CCN1CCN(Cc2ccc(NC(=O)c3cc(NC(=O)c4ccno4)cc(OC)c3)cc2C(F)(F)F)CC1 | 28 | -24 | 9 | 55* | -45 | -9 | 38 | 61*
N#Cc1ccc(/C=C\c2nccc3c2[nH]c2ccccc23)cc1 | -5 | -4 | 46 | 51* | 6 | -5 | 35 | x
C=CCOc1ccc(C(=O)/C=C2/C(=O)Nc3ccccc32)cc1 | 8 | 28 | 25 | 52* | -42 | 10 | 16 | x
COCCn1c(-c2ccccc2)nc2c(c(=O)c3ccccc3n2C)c1=O | x | 16 | -8 | -9 | 9 | -2 | x | x
Oc1c(C(c2ccccc2Cl)N2CCCC2)ccc2cccnc12 (centres undefined) | 74* | 11 | -8 | 69* | 97* | -7 | 63* | 31
COc1ccc(C2=NNC(=O)CC2)cc1 | -14 | 2 | -9 | -5 | 7 | 1 | x | x
CC1C(=O)N(c2ccc(S(=O)(=O)N(C)C)cc2)C1(/C=C/c1ccccc1)C(=O)NC1CCCC1 (centres undefined) | 8 | 14 | 8 | 33 | 7 | -6 | x | x
CCN1C(=O)C(CC(=O)Nc2ccc(Br)cc2)N(CCCc2ccccc2)C1=S (centres undefined) | 5 | 6 | -15 | 84* | 23 | 2 | 7 | x
CN(C)CCNc1ncnc2c1sc1nc(-c3ccccc3)c3c(c12)CCCC3 | 16 | 3 | 52 | 100* | 11 | -9 | 70* | 41*
CC(=O)c1c(C)[nH]c(C(=O)OCC(=O)Nc2cc(Cl)ccc2[N+](=O)[O-])c1C | 5 | 5 | 3 | 31 | -23 | -11 | x | x
